Data published in article PMC4242493, “Sequence specificity incompletely defines the genome-wide occupancy of Myc”.
Over roughly 33,000 sequences, “normalized occupancy” has its median near 0.075; the highest 2% begin near 0.095. Shown is part of a subset that was picked to be rich in the highest values.

The sequences below were run against MaxL homodimer (Homo sapiens, UniProt P61244 1-160) (assay: universal protein-binding microarray (PBM); PBS-based mixture, 10 nM His-tagged protein dimer, 2% milk, 200 ng/uL BSA, 50 ng/uL salmon testes DNA, 0.02% TX-100; detection with Alexa 488 anti-His antibody;; high values mean tight binding). Settings: protein: recombinant; tags: C-terminal His-tag (pET21a); chain copies: 2; dsDNA, one strand shown.
Summary of the method: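 Each 8-mer received a fluorescence intensity from GenePix 4400A scans of Agilent 4 x 44 K 'all 10-mer' universal arrays. Those arrays had been incubated with His-tagged protein dimer at 10 nM, and the bound protein was marked with a fluorophore-conjugated anti-His antibody at 10 ng/μL. Binding occupancy is the intensity scaled to that of the highest-ranked sequence word.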

Chain of MaxL homodimer (P61244 whole entry): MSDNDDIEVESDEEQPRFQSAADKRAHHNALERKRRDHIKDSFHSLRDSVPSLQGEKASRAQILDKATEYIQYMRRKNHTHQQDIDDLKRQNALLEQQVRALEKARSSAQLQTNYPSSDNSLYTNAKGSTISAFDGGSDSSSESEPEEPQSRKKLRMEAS

| Sequence | binding signal [normalized occupancy] |
| --- | --- |
| CGTATGCC | 0.0784 |
| ACGCCATA | 0.0812 |
| CCCACCCA | 0.0925 |
| CACGCTGC | 0.131 |
| GTCAGAGA | 0.073 |
| CACGCGAA | 0.105 |
| CCACATGA | 0.134 |
| GGCATTAC | 0.0758 |
| AAATGACC | 0.0764 |
| CCGAGTAG | 0.0732 |
| GTGCATGA | 0.0961 |
| TCTTTCAA | 0.0757 |
| AATGTGAT | 0.101 |
| CAAGCATA | 0.0775 |
| AGTCACGC | 0.0989 |
| TATAAACA | 0.0776 |
| ATGCGTCC | 0.0782 |
| TACTAATA | 0.0814 |
| CCAATGGA | 0.0747 |
| CTTAACCC | 0.0738 |
| ACGCACAG | 0.076 |
| AATATGAC | 0.0855 |
| ACGTAGGC | 0.0765 |
| ACATTTTG | 0.0837 |
| ACGATTAG | 0.0719 |

| Sequence | binding signal [normalized occupancy] |
| --- | --- |
| ATGAACAA | 0.0807 |
| ACACGTAT | 0.0833 |
| AGCCACGA | 0.0883 |
| CGCATGAA | 0.0861 |
| ACACGAGA | 0.0977 |
| CCGTGTTC | 0.0725 |
| ATTCCACA | 0.0794 |
| ACGCCGCT | 0.0763 |
| ATATGCGA | 0.0834 |
| CACATTTA | 0.0961 |
| CCACGTGC | 0.814 |
| TAATGCTA | 0.0758 |
| CATCATGG | 0.0895 |
| ACATGTTG | 0.11 |
| AATGCACG | 0.0974 |
| ACATGAGC | 0.0906 |
| AGACACGC | 0.0922 |
| GCTGACGA | 0.072 |
| CGTGCTAA | 0.0881 |
| AGGTGCAT | 0.0863 |
| CAGCGGTA | 0.0751 |
| ACATGCTC | 0.106 |
| CCCCATTC | 0.0826 |
| CGCGCGAG | 0.0787 |
| AATGCCCC | 0.0836 |

| Sequence | binding signal [normalized occupancy] |
| --- | --- |
| ACATGGAC | 0.0847 |
| ATAAGCTG | 0.0801 |
| GCGTGGGA | 0.125 |
| TAGACACA | 0.0829 |
| CGAATAAA | 0.0729 |
| AATGCCTA | 0.0747 |
| CAGAGACC | 0.0727 |
| CACACGCA | 0.0865 |
| ACGTGGTC | 0.106 |
| AATGTGTC | 0.095 |
| AAACACGG | 0.0741 |
| AATGGTAC | 0.0764 |
| AACCCGAG | 0.0727 |
| ACATGTAT | 0.102 |
| ACTTGTGC | 0.0751 |
| ATCATGAG | 0.09 |
| AATCATGT | 0.0985 |
| GAACACGA | 0.0948 |
| ACGTTCCC | 0.0819 |
| AACTCGCG | 0.0749 |
| CCACGCCC | 0.0948 |
| ATACGCGC | 0.0771 |
| AATGTGTG | 0.0963 |
| CGCTAATC | 0.0771 |
| TACACGTA | 0.083 |

| Sequence | binding signal [normalized occupancy] |
| --- | --- |
| CGACATGC | 0.0992 |
| AGGCATAG | 0.0784 |
| AAGTGATT | 0.0761 |
| CTCATGGC | 0.0965 |
| ACCATGCG | 0.136 |
| AGCCAACA | 0.0808 |
| GACGTTGA | 0.0764 |
| ATGTGAAT | 0.0967 |
| AGAGCATG | 0.0989 |
| AGTTTGAA | 0.0729 |
| ATGTACAA | 0.0815 |
| CATGCTAG | 0.106 |
| CGTAACGC | 0.0778 |
| AAACGCCT | 0.073 |
| CACATGGC | 0.199 |
| ATGTGAGA | 0.0969 |
| ACCTCTAT | 0.0776 |
| CGATATGC | 0.0806 |
| CTCTCGAA | 0.0729 |
| CCGCACGG | 0.0742 |
| GAGAAGGA | 0.0733 |
| ATGAAGCG | 0.0749 |
| ACGTTGAC | 0.0793 |
| ACGGCATC | 0.0761 |
| CTAAGGTC | 0.0732 |

| Sequence | binding signal [normalized occupancy] |
| --- | --- |
| CATGAGAG | 0.0941 |
| ACCTCGTC | 0.0738 |
| AGCATGCT | 0.134 |
| GTATTGAC | 0.0759 |
| GGATCGGA | 0.0725 |
| ATATGGGA | 0.0957 |
| AATGCAAC | 0.0776 |
| ATCATGAC | 0.0868 |
| CCATGTAA | 0.0855 |
| GTTTGGAA | 0.0754 |
| ACCATGAT | 0.084 |
| CCGATAAA | 0.0723 |
| CAATCACC | 0.0797 |
| CCCCCACG | 0.0958 |
| AGGTGATC | 0.0832 |
| CTCATGCA | 0.0963 |
| AATGCACT | 0.0779 |
| AGACGACA | 0.0751 |
| ACTGCGGA | 0.0741 |
| AGAACGCG | 0.0788 |
| ATTCCGAC | 0.0732 |
| CACCTGTC | 0.0839 |
| ACATGAAG | 0.0842 |
| AAAGAGGA | 0.0738 |
| CGTGTTAA | 0.0819 |

| Sequence | binding signal [normalized occupancy] |
| --- | --- |
| CGGGGGCA | 0.0747 |
| GATGCACA | 0.0921 |
| AAGCGTCA | 0.0737 |
| GCAGGTAA | 0.0753 |
| GCATGCAC | 0.11 |
| CACGTTCA | 0.0904 |
| AAAGCAGT | 0.0719 |
| AGAGGCGA | 0.0756 |
| AACGCTGA | 0.0816 |
| AAATGTAT | 0.0812 |
| AATGTACA | 0.0818 |
| AGATGTAC | 0.0766 |
| AAGCGTAT | 0.0722 |
| ACCCCCCA | 0.0865 |
| CGTGCGCA | 0.0967 |
| CGCGTGGA | 0.147 |
| ATTCATGC | 0.0905 |
| CTTCGTGC | 0.0757 |
| CTGAAAAC | 0.0806 |
| ACATGACA | 0.089 |
| GACGTGTA | 0.0816 |
| CAAATGCA | 0.0784 |
| ATGTATTC | 0.0814 |
| ACACGTTA | 0.118 |
| CATGCGTA | 0.122 |

| Sequence | binding signal [normalized occupancy] |
| --- | --- |
| ACGCTGTG | 0.0735 |
| AGCGTGAA | 0.0854 |
| CTTGAGTC | 0.0726 |
| CGCCAACA | 0.0741 |
| AGGGGTCG | 0.0779 |
| CAACGCTC | 0.0772 |
| CGCAGTAC | 0.0724 |
| CCCATACA | 0.0836 |
| ATGCACGC | 0.111 |
| ATCCACAA | 0.077 |
| ATGTGTCC | 0.0851 |
| AATCCACG | 0.0813 |
| GTGGGGCA | 0.0781 |
| ATAACACG | 0.0958 |
| AGGTGTCG | 0.0793 |
| ATGTGCAA | 0.0875 |
| GTTCCCTA | 0.0721 |
| AACCCATG | 0.0961 |
| CTTACTAA | 0.0721 |
| CAACGCGG | 0.0764 |
| AGATGCGG | 0.0753 |
| AACACGTT | 0.128 |
